Measured values as given in the supplement of paper PMC5662767.
Structures can show the parent of a compound that is named as a salt.

Test system: Drosophila S2 cl14 SmoIP sensor cells
Assay: normalized SmoIP GFP fluorescence (untreated unstimulated = 0%, untreated Hh-stimulated = 100%); higher = more Smo activation sensor fluorescence
Details: compound concentration: 2 uM, 24 h
[1] = stimulation: Hh conditioned medium (+Hh)
[2] = stimulation: mock conditioned medium (-Hh)
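Also: flow cytometry read-out as median GFP intensity of gated cells, compounds added 30 min before Hh-conditioned or mock medium, mock-treated cells serving as unstimulated baseline.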

SMILES | normalized SmoIP GFP fluorescence [1] [%] | normalized SmoIP GFP fluorescence [2] [%]
Cc1c(NC(=O)OC[C@@H]2COCCN2)cn2ncnc(Nc3ccc4c(cnn4Cc4cccc(F)c4)c3)c12 | 128 | 16.5
Cn1c(=O)c(F)c(Nc2ccc(I)cc2F)c2c(=O)n(C[C@@H](O)CO)cnc21 | 262 | 47.8
CCOC(=O)CCNc1cc(N2CCc3ccccc3CC2)nc(-c2ccccn2)n1 | 116 | -2.48
CS(=O)(=O)c1ccc(-c2cnc(N)c(C(=O)Nc3ccccc3)n2)cc1 | 232 | 74.4
CNC(=O)c1cccc(-c2ccc3c(N4CCOC[C@@H]4C)nc(N4CCOC[C@@H]4C)nc3n2)c1 | 65.7 | -4.47
Cc1csc(-c2nnc(Nc3ccc(Oc4ncccc4-c4ccnc(N)n4)cc3)c3ccccc23)c1 | 102 | -0.747
CCOC(=O)[C@H](CCc1ccccc1)N[C@@H](C)C(=O)N1[C@@H](C(=O)O)C[C@@H]2CCC[C@@H]21 [Ramipril(Altace)] | 137 | -16.3
O=C(O)Cc1cccc(OCCCN(Cc2cccc(C(F)(F)F)c2Cl)CC(c2ccccc2)c2ccccc2)c1 | 130 | -0.116
CCN(CC)CCOC(=O)c1ccc(N)cc1 [procaine-novocaine-hcl] | 107 | -3.5
COc1ccc([C@H]2CNC(=O)C2)cc1OC1CCCC1 [sRolipram] | 102 | -4.08
C#C[C@]1(OC(C)=O)CC[C@H]2[C@@H]3CCC4=C[C@@H](OC(C)=O)CC[C@@H]4[C@H]3CC[C@@]21C [ethynodiol-diacetate] | 100 | -1.63
CN(C)CC(=O)Nc1ccc2[nH]c(=O)c3ccccc3c2c1 | 113 | -1.97
